The record followed here is ChEMBL document CHEMBL3988442, “University of Dundee, Small-Polar-MMV Screening Library” (2021).

The structures appear in SMILES notation. Screen size: about 67,000 compounds; about 300 (0.45%) showed an effect of 50% or more. Only a selection was taken, and strong results are over-represented in it overall.

Polyketide synthase Pks13 (Mycobacterium tuberculosis (strain ATCC 25618 / H37Rv)), sequence (I6X8D2 whole entry): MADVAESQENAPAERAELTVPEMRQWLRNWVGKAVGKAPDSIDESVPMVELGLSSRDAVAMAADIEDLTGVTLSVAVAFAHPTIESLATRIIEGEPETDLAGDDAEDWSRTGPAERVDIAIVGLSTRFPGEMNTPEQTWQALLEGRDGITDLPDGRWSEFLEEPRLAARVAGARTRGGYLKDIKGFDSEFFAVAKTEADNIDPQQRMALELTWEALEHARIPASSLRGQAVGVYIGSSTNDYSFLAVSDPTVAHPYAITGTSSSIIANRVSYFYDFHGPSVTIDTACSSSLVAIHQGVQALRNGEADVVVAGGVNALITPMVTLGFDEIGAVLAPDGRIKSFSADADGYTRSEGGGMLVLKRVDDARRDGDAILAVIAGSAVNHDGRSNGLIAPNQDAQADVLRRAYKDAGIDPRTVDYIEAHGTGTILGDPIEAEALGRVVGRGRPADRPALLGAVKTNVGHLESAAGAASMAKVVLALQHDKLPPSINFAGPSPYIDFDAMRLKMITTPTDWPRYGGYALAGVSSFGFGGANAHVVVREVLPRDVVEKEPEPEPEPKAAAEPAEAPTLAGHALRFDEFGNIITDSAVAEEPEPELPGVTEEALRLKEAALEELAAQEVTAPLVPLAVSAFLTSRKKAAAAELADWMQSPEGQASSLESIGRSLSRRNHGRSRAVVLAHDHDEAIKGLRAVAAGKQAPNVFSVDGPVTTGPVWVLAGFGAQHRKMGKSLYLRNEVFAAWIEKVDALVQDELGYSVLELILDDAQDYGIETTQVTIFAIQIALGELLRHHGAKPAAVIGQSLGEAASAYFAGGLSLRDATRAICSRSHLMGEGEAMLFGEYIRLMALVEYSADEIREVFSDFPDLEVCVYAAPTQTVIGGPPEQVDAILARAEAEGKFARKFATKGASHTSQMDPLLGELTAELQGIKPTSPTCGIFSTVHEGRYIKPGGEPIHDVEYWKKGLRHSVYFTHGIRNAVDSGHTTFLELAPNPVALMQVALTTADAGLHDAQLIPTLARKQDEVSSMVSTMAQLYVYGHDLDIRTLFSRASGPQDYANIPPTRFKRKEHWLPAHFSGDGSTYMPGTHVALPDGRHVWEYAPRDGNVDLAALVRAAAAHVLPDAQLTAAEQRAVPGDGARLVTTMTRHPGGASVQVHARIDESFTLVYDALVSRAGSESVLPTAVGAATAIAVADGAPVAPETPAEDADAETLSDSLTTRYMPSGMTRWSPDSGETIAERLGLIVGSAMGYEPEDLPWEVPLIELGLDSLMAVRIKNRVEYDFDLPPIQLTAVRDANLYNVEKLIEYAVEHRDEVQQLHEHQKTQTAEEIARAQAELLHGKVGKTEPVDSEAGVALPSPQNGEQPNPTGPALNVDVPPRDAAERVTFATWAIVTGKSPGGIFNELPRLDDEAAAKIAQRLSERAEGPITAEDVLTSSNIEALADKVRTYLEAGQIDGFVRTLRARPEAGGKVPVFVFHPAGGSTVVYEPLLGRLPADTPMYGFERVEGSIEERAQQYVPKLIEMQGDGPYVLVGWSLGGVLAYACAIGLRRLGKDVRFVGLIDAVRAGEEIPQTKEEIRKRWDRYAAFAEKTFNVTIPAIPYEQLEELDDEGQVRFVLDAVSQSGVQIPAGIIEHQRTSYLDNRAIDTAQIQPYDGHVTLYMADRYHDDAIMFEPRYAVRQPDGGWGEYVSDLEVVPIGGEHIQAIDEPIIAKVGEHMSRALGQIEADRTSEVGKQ

The test has as its target Polyketide synthase Pks13 (Mycobacterium tuberculosis (strain ATCC 25618 / H37Rv)) (UniProt I6X8D2). Description: Mycobacterium tuberculosis Polyketide synthase 13 Thioesterase (PKS13). More on the design: scale not given: in the data most compounds retested in dose-response had high values. Type of test: functional. As to conditions: 30 µM.
As for `CCOCCC(=O)N1CCc2cccc(S(=O)(=O)N3CCOCC3)c2C1`, the Percent Effect is 59.9%. The figure for `Cc1noc([C@@H]2CC[C@@H]3[C@@H](CCN3S(=O)(=O)c3cccnc3)O2)n1` is 4.22%; for `Cc1ncsc1C(=O)OCC1CCN(c2ccccc2)C1` (configuration not stated) it is 30.2%; for `Cc1ccc(CN2CC[C@H]3NC(=O)CC[C@@H]32)o1` it is -15.3%.

Turning to `CCOc1cc(/C=C/c2ncc(C(=O)O)s2)cc(Br)c1O`, the Percent Effect came to 59.8%.

For `O=C1[C@@H]2CN(c3ncc(Cl)cc3F)C[C@]2(C(=O)O)CN1CC1CC1`, the Percent Effect was 5.43%.

On to `CN1CCN(Cc2nc3ccccc3[nH]2)[C@H]2CS(=O)(=O)C[C@H]21`, for which the Percent Effect came to -21.3%. On to `Cc1cc(C)nc(N2CC[C@@]3(O)CCN(S(=O)(=O)N(C)C)C[C@H]3C2)n1`, for which the Percent Effect was -22.2%. Take `CC(C)(C)Nc1nc(-c2cccnc2)c(-c2ccnc(NCCO)n2)s1`: the Percent Effect was found to be 121%.

With `C/C(NC(=O)c1ccccn1)=C1\C(=O)C[C@@H]2[C@H]1C2(C)C`, the Percent Effect worked out at 37.5%. Then `Cc1cccc(CN2C[C@@H]3COC[C@]3(CNC(=O)N3CCCC3)C2)n1`, with -7.01%; and `CC(=O)NCCNC(=O)c1sc(-c2ccc(Cl)cc2)nc1C`, with -15.5%.

As for `CCS(=O)(=O)NCC1CCN(c2cnccn2)CC1`, the Percent Effect worked out at -18.7%. `O=C(C1CC(F)(F)C1)N1C[C@@H]2CN(Cc3ccoc3)CCO[C@@H]2C1`: the Percent Effect is -7.81%. For the molecule `COCCN1C[C@@H]2CCCO[C@@H]2[C@H](N(C)Cc2ccco2)C1`, the Percent Effect was determined as -24.6%. Consider `CS(=O)(=O)NC[C@]12COC[C@H]1CN(C(=O)c1ccncn1)C2`, for which the Percent Effect was -5.6%. Take `Cc1csc2ncc(-c3ccnc(N4CCN(C)CC4)n3)c(=O)n12`: the Percent Effect was -27.4%. As for `CC(CN1CCCC1=O)NC(=O)c1ccc(-c2ccco2)[nH]c1=O` (configuration not stated), the Percent Effect was 73%.

`CN(C)C(=O)N1CC[C@]2(O)CCN(C(=O)c3ccc(C#N)nc3)C[C@@H]2C1`: the Percent Effect was -13.4%. Turning to `NC(=O)c1ccccc1-n1cc(-c2cccc(C(=O)O)c2)cn1`, the Percent Effect came out at 61.5%. `CC(C1CC1)N(C)C(=O)c1cnc(-c2ccc3c(c2)OCO3)s1` (configuration not stated): the Percent Effect was -13%. For the molecule `CNC(=O)[C@H]1C[C@@H]2CN(C(=O)c3cncc(C)c3)C[C@@H]2N1C`, the Percent Effect was 19.6%. With `O=c1[nH]c(NC2CCCC2)nc2nccc(-c3ccco3)c12`, the Percent Effect amounted to 52.1%. Then `COc1ccc(NC(=O)Cn2c(=O)nc(N)c3cc(C)sc32)cc1`, with -1.59%. Consider `COc1ccc(-n2nnnc2C(C)(C)Nc2ccc(C)cc2C)cc1`, for which the Percent Effect was -14.4%. Consider `O=C(NCCCn1nc2ccccn2c1=O)NCc1ccccc1`, for which the Percent Effect was 2.17%. With `CCC(CNc1ncnc2oc(C)nc12)Cc1ccccc1` (configuration not stated), the Percent Effect was -13.8%. On to `COc1ccc(C(=O)Nc2cccc(SC)c2)c(OC)n1`, for which the Percent Effect is -19.8%.

Regarding `CN(C)C(=O)CO[C@@H]1CC[C@H]2[C@H]1OCCN2C(=O)C1CCOCC1`, the Percent Effect was -1.73%. For `Cc1ccoc1C(=O)N1CC[C@@H]2CN(C3CCOCC3)CCO[C@@H]2C1`, the Percent Effect was found to be -13.2%. The figure for `Nc1nccc(N2CCCC(CO)(CCOc3ccccc3)C2)n1` (configuration not stated) is -23.1%. The figure for `Cc1ccc(C(=O)NC(C)CN2CCCC2=O)c(=O)[nH]1` (configuration not stated) is -2.59%; for `O=C(CC1CCCC1)N1C[C@H](OCc2ccncc2)[C@H]2OCCC[C@H]21` it is -0.106%. Turning to `O=c1[nH]c(NCCO)nc2c1C1(CCCCC1)Cc1ccccc1-2`, the Percent Effect is -23%.

With `CNC(=O)[C@H]1C[C@H]2OCC[C@H]2N(Cc2cccc3ccccc23)C1`, the Percent Effect was -14%. For the molecule `CN(C)C(=O)c1cnc(-c2ccc3c(c2)OCO3)s1`, the Percent Effect stood at 70.4%. On to `CNC(=O)c1cc2c(nc1NCC1CC1)CCN(S(C)(=O)=O)CC2`, for which the Percent Effect was 55.9%. With `COCCCC1CCN([C@@H]2c3ccccc3C3(CCNCC3)[C@H]2O)CC1`, the Percent Effect was -6.55%. Regarding `O=C(NC1CCC1)[C@H]1C[C@@H]2CN(C(=O)Nc3ccc(F)cc3)C[C@H]1O2`, the Percent Effect was 5.75%. Then `Cc1nc2c(Nc3cccc(C#N)c3)nc(N)nc2n1C`, with 58.8%; and `Cc1ccn2c(=O)cc(CSCC(=O)Nc3nnc(C(C)C)s3)nc2c1`, with -42%; and `COc1ccc(CN2C[C@H](OCC3CCOCC3)[C@H]3COC[C@H]32)cc1`, with -3.35%. As to `O=C(c1cc(-c2ccco2)nc2c(Cl)cccc12)N1C[C@H]2CNC[C@H]2C1`, the Percent Effect turned out to be -42.7%. `COCc1nc(C(=O)N2CCCC2c2ccncc2)cs1` (configuration not stated): the Percent Effect came to -19.5%. Turning to `CCOc1cc(C(=O)n2cc(C)cn2)cc(OCC)c1OCC`, the Percent Effect worked out at 53.3%. Take `CC(C)(CO)CCCNC(=O)NC1(C)Cc2ccccc2C1`: the Percent Effect was 0.272%. On to `CCc1nc(C2CCCN2C(=O)c2nc(C)n3ccccc23)no1` (configuration not stated), for which the Percent Effect turned out to be 75.3%. With `CCc1nnc(Nc2cccc(C3CCN(C(=O)CO)CC3)n2)s1`, the Percent Effect is 4.46%.

As to `Fc1ccc(CN2CCO[C@H]3[C@H](Oc4ccccn4)CC[C@@H]32)cc1`, the Percent Effect is 13.6%.

With `Cn1ccnc1CN1C[C@H](N2CCOCC2)[C@@H]2OCCC[C@@H]21`, the Percent Effect came out at -10.5%.

In the case of `CSc1ccc2cc(CN(C)CCc3cn[nH]c3)c(=O)[nH]c2c1`, the Percent Effect was -13.1%. As for `CC(=O)N1CCCC1c1ccc(Br)cn1` (configuration not stated), the Percent Effect worked out at 61.5%.
